In PubChem BioAssay AID1030 (National Center for Advancing Translational Sciences (NCATS), 2008) one finds Potency data, which are given here for 69 compounds.

About 16,000 (7.3%) of roughly 220,000 compounds were called active. A call without a number means that no potency is given here. Not shown: some 25% with an inconclusive outcome. Calls follow the shape of the dose curve; as a rule, active = well fitted inhibition curve with a large enough effect (not every such curve was filed as active); inconclusive = small, poorly fitted or top-dose-only effect, or another doubt; inactive = no such curve, though single readings can be large or run the other way. The full list was thinned out, with actives kept by preference.
Potency is read from the fitted curve at half-maximal effect.

Sequence of Aldehyde dehydrogenase 1A1 (Homo sapiens) (P00352 whole entry, looked up): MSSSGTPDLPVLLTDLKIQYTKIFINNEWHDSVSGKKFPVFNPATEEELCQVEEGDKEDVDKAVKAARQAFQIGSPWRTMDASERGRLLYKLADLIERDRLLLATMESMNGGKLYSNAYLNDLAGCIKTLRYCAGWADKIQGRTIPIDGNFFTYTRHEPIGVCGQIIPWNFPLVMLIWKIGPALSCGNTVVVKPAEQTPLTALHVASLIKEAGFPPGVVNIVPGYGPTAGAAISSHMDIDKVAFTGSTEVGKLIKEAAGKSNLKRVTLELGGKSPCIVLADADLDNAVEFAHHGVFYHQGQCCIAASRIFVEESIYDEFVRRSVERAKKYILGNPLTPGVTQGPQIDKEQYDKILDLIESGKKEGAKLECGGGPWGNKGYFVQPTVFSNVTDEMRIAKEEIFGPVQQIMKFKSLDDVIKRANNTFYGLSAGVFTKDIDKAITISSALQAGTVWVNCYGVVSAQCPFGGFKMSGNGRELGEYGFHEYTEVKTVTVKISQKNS

The assay concerns the target Aldehyde dehydrogenase 1A1 (Homo sapiens) (UniProt P00352). The assay is described as follows: qHTS Assay for Inhibitors of Aldehyde Dehydrogenase 1 (ALDH1A1). Conditions: Purified ALDH1A1, NADH fluorescence, propionaldehyde substrate; series mostly up to 75.3 µM. For orientation: In qHTS, concentration-response curves come from the screen itself.
With `CC(Oc1cccc(NC(=O)c2cccs2)c1)C(=O)c1ccccc1` (centres undefined), the Potency result was “inactive”.

As to `O=C(CN1CCN(Cc2ccc(F)cc2Cl)C1=O)NCc1cccs1`, the Potency entry was “inactive”.

`Cc1ccc(NC(=O)c2ccccn2)cc1S(=O)(=O)N1CCOCC1`: the Potency result is “inactive”.

In the case of `O=C(c1ccc(S(=O)(=O)N2CCOCC2)cc1)N1CCN(c2ccccc2)CC1`, the Potency entry is “inactive”.

As to `COc1ccc(-c2nnn(Cc3nc(N)nc(N4CCCCC4)n3)n2)cc1`, the Potency is 0.562 µM (active).

For the compound `CN1CCN(C(=O)C2C3C=CC(C3)C2C(=O)O)CC1` (centres undefined), the Potency entry was “inactive”.

For the compound `Cc1cccc(C)c1NC(=O)CCCSc1nnc(-c2ccco2)n1-c1ccccc1`, the Potency is 25.1 µM (active).

For `Cc1cccc(NC(=O)CN2C(=O)c3ccccc3C2=O)c1C`, the Potency entry was “inactive”.

Take `O=C(CCc1ccccc1)NNc1ccc(F)cc1`: the Potency entry is “inactive”.

As to `Cc1cc(C)c2nc(-c3cccnc3)cc(C(=O)Nc3ccc(S(=O)(=O)Nc4onc(C)c4C)cc3)c2c1`, the Potency result is “inactive”.

Regarding `Cc1c(CCC(=O)O)c(=O)oc2cc3occ(-c4ccccc4)c3cc12`, the Potency entry is “inactive”.

For `O=C(O)CC1S/C(=N\N=C/c2ccccc2O)N(c2ccc(O)cc2)C1=O` (centres undefined), the Potency entry is “inactive”.

For the compound `COc1ccc(C(=O)NC2CCN(C(=S)Nc3ccccc3)CC2)cc1`, the Potency result was “inactive”.

As for `O=C(O)c1ccc2c(c1)C(=O)N(NC(=O)c1ccc(O)cc1)C2=O`, the Potency result is “inactive”.

`Cc1ccc(CCNC(=O)C2CCN(S(=O)(=O)N3CCCC3)CC2)cc1`: the Potency is 12.6 µM (active).

Consider `O=C(COC(=O)c1ccc(Cl)nc1)NCc1ccc2c(c1)OCO2`, for which the Potency result was “inactive”.

In the case of `O=C(Nc1ccccc1N1CCOCC1)c1csc2c1CCCC2`, the Potency entry was “inactive”.

`O=c1c(-c2ccccc2)cnc2n1CCS2`: the Potency entry is “inactive”.

Turning to `COC(=O)CNC(=O)c1ccc(OC2CCN(C(=O)C3CC3)CC2)cc1`, the Potency result is “inactive”.

Consider `CC1CC(NC(=O)/C(C#N)=C/c2ccc[nH]2)CC(C)(C)C1` (centres undefined), for which the Potency result was “inactive”.

Turning to `O=C(Nc1ccc(Sc2ccc(Br)cc2)cc1)c1ccco1`, the Potency entry is “inactive”.

With `CCc1nnc(NC(=O)CCN(c2ccc(C)cc2)S(=O)(=O)c2ccccc2)s1`, the Potency result was “inactive”.

For the compound `CCOC(=O)c1c(C)oc2ccc(OCC(=O)N(CC)CC)cc12`, the Potency is 11.2 µM (active).

For `O=C(c1ccco1)N1CCN(C(=O)c2ccc(COc3ccc(F)cc3)o2)CC1`, the Potency was 28.2 µM (active).

As for `NC(=O)c1ccccc1N(Cc1ccccc1)S(=O)(=O)c1ccccc1`, the Potency result is “inactive”.

Take `O=C(C1=C[C@H](c2coc3ccccc3c2=O)C[C@H](OCc2ccc(CO)cc2)O1)N1CCOCC1`: the Potency result was “inactive”.

In the case of `CONc1nc2nonc2nc1NOC`, the Potency entry is “inactive”.

As to `CCOc1ccc(NC(=O)C2CCCN(C(=O)Nc3ccccc3)C2)cc1` (centres undefined), the Potency entry was “inactive”.

For `Cc1nc(NC(=O)CN(C)S(=O)(=O)c2ccc(Cl)cc2)sc1C`, the Potency result is “inactive”.

For `Cc1ccc(S(=O)(=O)N(C)CC(=O)OCC(=O)N2CC(=O)Nc3ccccc32)cc1`, the Potency result was “inactive”.

Turning to `O=C(NCc1cccnc1)c1cccc(-c2cc3ccccc3oc2=O)c1`, the Potency result is “inactive”.

Take `O=C(O)c1ccc(Cl)c(S(=O)(=O)Nc2ccccc2Cl)c1`: the Potency result was “inactive”.

Consider `O=C(CSc1nc2ccccc2[nH]1)c1cccs1`, for which the Potency result is “inactive”.

As for `Cc1ccc(Cn2nnc3c(=O)n(CC(=O)N4CCCCC4)cnc32)cc1`, the Potency entry was “inactive”.

Turning to `Cc1cccc(NC(=S)NCCc2ccc(F)cc2)c1C`, the Potency result was “inactive”.

As to `CC(Cc1cccs1)NC(=O)c1cccc(Cl)c1` (centres undefined), the Potency result was “inactive”.

On to `CCc1cccc2c(=O)c(C(=O)NCCCOC)c[nH]c12`, for which the Potency is 2 µM (active).

Consider `CCN(CC(=O)Nc1ccc2c(c1)OCCO2)Cc1cc(=O)oc2cc(C)c(C)cc12`, for which the Potency was 10 µM (active).

With `O=C(Nc1ccc(N2CCN(C(=O)c3cccs3)CC2)cc1)c1cccnc1Cl`, the Potency result is “inactive”.

Take `Cc1cc(=O)oc2c1c(C)nn2-c1ccc(Cl)cc1`: the Potency result was “inactive”.

As to `Cc1ccc(NC(=O)CC2C(=O)N(Cc3ccccc3)C(=S)N2NC(=O)c2cccc(F)c2)c(C)c1` (centres undefined), the Potency result is “inactive”.

For `S=c1ccc2ccccc2[nH]1`, the Potency is 25.1 µM (active).

Turning to `CC(=O)Nc1ccccc1NC(=O)c1cc(C)cc(C)c1`, the Potency result is “inactive”.

On to `COc1ccc2nc(NC(=O)[C@@H]3CCCN3C(=O)c3cccs3)sc2c1`, for which the Potency entry was “inactive”.

Consider `COC(OC)c1ccnc(SCc2ccccc2Cl)n1`, for which the Potency result is “inactive”.

Turning to `CCSc1nc(C)nc2c1oc1ccccc12`, the Potency result is “inactive”.

In the case of `CCN(CC)CCN1C(=O)C(=O)/C(=C(/O)c2ccc(OC)c(OC)c2)C1c1ccccn1` (centres undefined), the Potency is 28.2 µM (active).

`CNC(=O)c1ccc(NC(=O)c2cccc(C(F)(F)F)c2)cc1`: the Potency entry was “inactive”.

`CCOc1ccc(OCC)c(NC(=O)C2CCN(S(=O)(=O)c3c(C)noc3C)CC2)c1`: the Potency entry is “inactive”.

As for `Cc1ccc(CC2CC(=O)N(c3ccc4c(c3)OCCO4)C2=O)cc1` (centres undefined), the Potency entry was “inactive”.

Regarding `CC1CCC(N2CC(=O)N(Cc3ccc4c(c3)OCO4)C(c3ccc(F)cc3)C2=O)CC1` (centres undefined), the Potency result was “inactive”.

Regarding `Cc1ncc([N+](=O)[O-])n1CCOC(=O)c1ccc(Br)cc1`, the Potency result was “inactive”.

Consider `Oc1ccc(N=Cc2sc3ccccc3c2Cl)cc1`, for which the Potency was 15 µM (active).

Turning to `CCc1ccc(/C=C2\SC(N3CCOCC3)=NC2=O)cc1`, the Potency entry was “inactive”.

As for `CN(C)C(=O)N1CCNCC1`, the Potency entry was “inactive”.

Consider `COC(=O)C1=C(C)Nc2ncnn2C1c1cccnc1` (centres undefined), for which the Potency result is “inactive”.

On to `CCNC(=O)CN(c1ccc(C)cc1)S(=O)(=O)c1ccc(SC)cc1`, for which the Potency is 11.2 µM (active).

Consider `Cc1ccc(NC(=O)C(=O)NCc2ccco2)c(C)c1`, for which the Potency result was “inactive”.

Turning to `C/C(=N\NC(=O)c1ccc(CSc2nc(C)cc(C)n2)cc1)C1CCCCC1`, the Potency is 3.55 µM (active).

In the case of `CC1CN(S(=O)(=O)c2ccc(C(=O)NN3CCN(C)CC3)cc2)CC(C)O1` (centres undefined), the Potency entry is “inactive”.

Consider `Oc1ccc(N=Nc2nccs2)c(O)c1`, for which the Potency result was “inactive”.

Turning to `COC(=O)C(C(=O)OC)[C@@H](NC=O)c1ccccc1`, the Potency entry was “inactive”.

With `Oc1ccccc1/C=N/n1c(-c2cccs2)n[nH]c1=S`, the Potency is 15.8 µM (active).

With `C/C(=N\NC(=O)C(N)=O)c1ccc2c(c1)OCCO2`, the Potency result is “inactive”.

`CN(Cc1cccc2ncccc12)C(=O)CC1C(=O)NCCN1Cc1ccc(F)cc1` (centres undefined): the Potency result was “inactive”.

As to `Cc1ccc(NC(=O)CSc2nnc(COc3ccccc3C)o2)cc1`, the Potency entry was “inactive”.

Take `O=C(Nc1cccnc1)c1cc2cc(Br)ccc2oc1=O`: the Potency entry was “inactive”.

Turning to `CC/C(O)=C1\C(=O)CC(C)(C)CC1=NCCc1nc2ccccc2[nH]1`, the Potency entry is “inactive”.

For `CN(Cc1ccc2nsnc2c1)Cc1nc(Cc2cccc(F)c2)no1`, the Potency entry is “inactive”.
